Screening data: PubChem BioAssay, National Center for Advancing Translational Sciences (NCATS)
Most compounds without a hit are left out; they make up all but 11% or so of the library.
HPGD block: HPGD (human) dehydrogenase inhibition; P15428; purified HPGD, NADH fluorescence kinetic, PGE2 substrate; Potency, µM, for the others: top-dose activity change, negative = inhibition, hits mostly inhibitors; actives 4.3% (n = 150,000); AID 894; also: potency is read from the fitted curve at half-maximal effect
Target sequence (P15428 whole entry, looked up): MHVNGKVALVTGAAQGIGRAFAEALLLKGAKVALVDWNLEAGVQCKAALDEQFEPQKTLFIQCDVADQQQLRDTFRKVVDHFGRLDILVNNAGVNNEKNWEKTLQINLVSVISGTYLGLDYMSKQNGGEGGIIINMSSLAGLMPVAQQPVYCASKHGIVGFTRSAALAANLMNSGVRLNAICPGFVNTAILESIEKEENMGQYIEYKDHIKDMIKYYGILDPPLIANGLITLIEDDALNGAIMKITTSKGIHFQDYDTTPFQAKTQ
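20 nM HPGD preincubated 15 min at room temperature with compound in 50 mM Tris-HCl pH 8, 0.01% Tween 20. Started with 1 mM NAD+ and 30 uM prostaglandin E2; NADH fluorescence (360/450 nm) read 5 times over 30-s intervals, last minus first.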
KDM4E inh: inhibitors of human JMJD2E histone demethylase | B2RXH2 | JMJD2E catalytic domain, FDH-coupled NADH fluorescence (FDH is formaldehyde dehydrogenase) | Potency, µM (top dose mostly 57.1 µM), inactives show at the highest dose activity change, negative = inhibition, usual class: inhibitors | actives 1.6% (n = 230,000);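 also: potency is read from the fitted curve at half-maximal effect; 0% = wells with enzyme and -100% = buffer wells without enzyme; nearly all actives have a fitted effect of over 50% in size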
Target sequence (B2RXH2 1-337 limits assumed): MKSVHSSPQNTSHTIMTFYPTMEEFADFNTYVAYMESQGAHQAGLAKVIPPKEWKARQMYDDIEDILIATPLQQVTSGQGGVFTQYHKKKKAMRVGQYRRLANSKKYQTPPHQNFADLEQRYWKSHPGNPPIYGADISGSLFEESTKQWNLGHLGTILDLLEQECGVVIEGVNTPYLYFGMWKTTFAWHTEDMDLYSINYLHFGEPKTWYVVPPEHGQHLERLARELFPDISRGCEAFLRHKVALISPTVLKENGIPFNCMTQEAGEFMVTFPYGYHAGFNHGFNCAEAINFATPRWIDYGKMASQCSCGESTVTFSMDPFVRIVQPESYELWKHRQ
PNC inhibitor: inhibitors of perinucleolar compartment assembly | PC3M PTB-GFP, PNC prevalence imaging, 16 h; stronger effect = lower value | actives 3.1% (n = 140,000) | activity change (PNC), negative = inhibition, % at 10 µM | AID 2417;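 active = readout at or below -70, meaning at least 70% loss of cells showing the perinucleolar compartment, a nuclear body marking cancer cells; inconclusive = readout between -30 and a set limit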;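 also: plate controls were DMSO wells for no effect and camptothecin positive control wells for full effect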
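Read-out is percentage of cells bearing a perinucleolar compartment, from automated 20x imaging of fixed, Hoechst-stained PC3M PTB-GFP cells. Cells were seeded 4 h, then exposed 16 h to compound (23 nl of library stock) in duplicate plates.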
ALDH1A1 inh: ALDH1A1 (human) enzyme inhibition; P00352; Purified ALDH1A1, NADH fluorescence, propionaldehyde substrate; Potency, µM (doses to about 75.3 µM), without a hit: top-dose activity, negative = inhibition, hits mostly inhibitors; actives 7.3% (n = 220,000);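 also: potency is read from the fitted curve at half-maximal effect; plate controls were no enzyme wells and a reference inhibitor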
Numbers without * were called inactive; ? = inconclusive; . = not tested or not shown. Unless noted, calls follow the shape of the dose curve; as a rule, active = well fitted inhibition curve with a large enough effect (not every such curve was filed as active); inconclusive = small, poorly fitted or top-dose-only effect, or another doubt; inactive = no such curve, though single readings can be large or run the other way. Unless noted, % is scaled to controls: 0 for no effect and ±100 for the full control effect.

SMILES	HPGD block	KDM4E inh	PNC inhibitor	ALDH1A1 inh
COCCn1c(CNc2ccc(F)cc2)nnc1SCC(=O)Nc1ccc(OC)cc1OC	-11%	-3%	0	13µM*
O=C(CCN1C(=O)c2ccccc2C1=O)N1CCN(C2c3ccccc3-c3ccccc32)CC1	-8%	2%	42	4%
CC(NC(=O)Nc1ccc(Cl)c(Cl)c1)C(c1ccccc1)N1CCOCC1 (stereo not given)	-10%	4%	4	?
O=C(c1cc([N+](=O)[O-])ccc1N1CCCCC1)N1CCCCC1	?	-3%	99	20µM*
CCOc1ccc(OCCSc2nnnn2C2CCCCC2)cc1	-16%	7%	21	16µM*
O=C(Nc1cccc2c1C(=O)NC2=O)c1ccc(S(=O)(=O)N2CCCC2)cc1	?	?	-111*	?
O=C(NC(=S)Nc1cc(S(=O)(=O)N2CCOCC2)ccc1O)c1ccco1	.	5%	.	25µM*
CCOC(=O)c1[nH]c2ccccc2c1NC(=O)c1ccc(Br)o1	1%	1%	-23	-1%
CCSc1ncc(/C=N/Nc2ccc([N+](=O)[O-])cc2)n1C	-10%	-6%	32	5%
O=S(=O)(Nc1cc(Sc2ncn[nH]2)c(O)c2ccccc12)c1ccccc1	.	13µM*	.	14µM*
CCCn1c(SCC(=O)Nc2nnc(CC)s2)nnc1-c1ccncc1	.	-9%	.	?
CCCCN(C)C(=O)c1coc(=O)c2ccccc12	22µM*	1%	0	-3%
CCn1c(C)nc2cc(C(=O)NNC(=S)NC(=O)c3ccc(OC)cc3)ccc21	.	-69%	.	-11%
O=[N+]([O-])c1c(C(Cl)Cl)nn(-c2ccccc2)c1N1CCOCC1	.	-20%	.	-8%
O=C(O)CSc1c2c(nc3cc(C(=O)N4CCOCC4)ccc13)CCCC2	4µM*	?	29	-2%
CCCCCCCCCCCCCCC(F)C(=O)O (stereo not given)	-6%	-2%	.	-1%
O=C(Nc1cc(C(=O)N2CCOCC2)ccc1N1CCCC1)c1cccs1	-21%	0%	2	-4%
Cc1cccc(Oc2ccc(NC(=O)C3CC=CCC3C(=O)O)cc2)c1 (stereo not given)	.	1%	.	1.8µM*
Cn1c(=O)c2c(nc(SCc3cccnc3)n2Cc2ccc(F)cc2)n(C)c1=O	40µM*	0%	-5	?
COCCCn1c(SCC(=O)OC2CCCCC2)nnc1-c1ccco1	-11%	-3%	5	?
NNC(=O)c1[nH]c2ccc(Br)cc2c1-c1ccccc1	.	?	.	0.16µM*
CCc1ccc(-c2cc(C(=O)N/N=C/c3c[nH]c4ccccc34)[nH]n2)cc1	.	?	.	-19%
CCC(C)c1ccc(NC(=O)c2cccs2)cc1 (stereo not given)	-19%	0%	13	-12%
O=C(Nc1ccc(F)cc1)C(c1ccccc1)N1CCN(S(=O)(=O)c2ccccc2)CC1 (stereo not given)	-9%	-4%	-12	10µM*
O=c1c2ccccc2cnn1Cc1n[nH]c(=S)n1-c1ccccc1Cl	?	-4%	-17	32µM*
SMILES	HPGD block	KDM4E inh	PNC inhibitor	ALDH1A1 inh
Cc1ccc2nc(NC(=O)c3ccccn3)sc2c1	.	-17%	.	-3%
Cc1nc2ccccc2c2oc(C(=O)N3CCc4ccccc4C3)cc12	-10%	0%	7	25µM*
Cc1cc(C)c(-n2c(SCCS(=O)(=O)c3ccc(F)cc3)n[nH]c2=O)c(C)c1	.	-5%	.	14µM*
O=C1c2ccccc2C(=O)C12OC2c1ccc(Cl)cc1Cl (stereo not given)	-18%	-25%	-24	25µM*
CC1(C)Cc2nc3oc4c(N5CCOCC5)ncnc4c3cc2CO1	?	-4%	-109*	?
O=S(=O)(Cc1ccccc1)N1CCCCCC1	0%	5%	7	-10%
COc1ccc(-c2[nH]ncc2CN2CCC(c3ccncc3)CC2)cc1F	.	2%	.	.
Cc1cc(C)n2c(=S)[nH]nc2n1	2.8µM*	7.1µM*	-139*	1.4µM*
CCOC(=O)CCNCC1COc2ccccc2O1 (stereo not given)	-4%	-4%	-92*	7%
COC1OC2COC(c3ccccc3)OC2C(O)C1O (stereo not given)	-11%	3%	.	5%
Clc1cccc(-c2nn3c(Cn4cnc5ccccc54)nnc3s2)c1	25µM*	-2%	?	10µM*
CSc1nc(N)nc(SCC(=O)CC(=O)OC(C)C)c1C#N	-19%	7%	60	-7%
O=C(CC1C(=O)NCCN1Cc1cccc(Oc2ccccc2)c1)NCCCn1cccn1 (stereo not given)	.	-13%	.	0%
COC(=O)c1ccc([N+](=O)[O-])cc1N1C(=O)C2C3CCC(C3)C2C1=O (stereo not given)	.	-2%	.	5%
CCN1C(=O)/C(=C/C=C2/Sc3ccccc3N2CCO)SC1=S	.	-5%	.	?
CN1CCN(NC(=O)c2ccc(Br)s2)CC1	.	1%	.	.
Cc1ccc(S(=O)(=O)CCCS(=O)(=O)c2ccc(C)cc2)cc1	6%	7%	57	?
FC(F)(F)c1ccc(-c2nc(=S)[nH][nH]2)cc1	.	-1%	.	.
C#C[C@@]1(O)CCC2C3CCC4=CC(=O)CCC4C3CC[C@@]21CC (stereo not given in full)	-9%	10%	.	-2%
COc1cc2c(cc1OC)CN(CCC(=O)c1ccc(Br)cc1)CC2	.	?	.	0.2µM*
Clc1cccc(/C(Cc2nc3ccccc3[nH]2)=N\Nc2ccccc2)c1	-15%	-5%	?	?
Brc1ccc(NC2=Nc3ccccc3CC2)cc1	?	6%	47	-5%
O=[N+]([O-])c1ccc(C2NS(=O)(=O)N=C3CCCCCN32)cc1 (stereo not given)	.	?	.	28µM*
OC(COc1ccccc1)CN1CCOCC1 (stereo not given)	-14%	3%	-100*	10%
CCOC(=O)c1cccc(NC(=O)CCS(=O)(=O)c2cccs2)c1	-9%	4%	44	20µM*
SMILES	HPGD block	KDM4E inh	PNC inhibitor	ALDH1A1 inh
CCc1c(O)nc(SCC(=O)Nc2ccccc2)n(-c2ccccc2)c1=O	.	2%	-12	-9%
Cc1nn2c3c(cnc2c1-c1ccccc1)C(=O)CC(c1ccco1)C3 (stereo not given)	-13%	-11%	-20	25µM*
O=c1[nH]ncc(N/N=C\c2ccc(O)cc2O)c1Cl	.	-13%	.	-5%
COc1ccc(S(=O)(=O)N(C)CC(=O)N2CCN(Cc3ccccc3)CC2)cc1C	-15%	-1%	?	16µM*
C=COCCNC(=S)N1CCOCCOCCN(C(=S)NCCOC=C)CCOCCOCC1	.	11%	.	5%
CCSc1nnnn1-c1ccccc1	-8%	4%	-14	?
COc1cccc(NC(=O)C2CCCN(S(=O)(=O)c3cccc4nonc34)C2)c1 (stereo not given)	.	-5%	.	1%
